HT1080 IDH1KD tx – qHTS for induction of synthetic lethality in tumor cells producing 2HG: qHTS for the HT-1080-IDH1KD cell line; AID 686971, 2013; hit rate 2% among 360,000; Potency, µM (series often up to 46.1 µM), inactives show at the top dose activity, negative = toxicity, most hits filed as cytotoxic; HT-1080 IDH1 knockdown viability, ATP luminescence, 48 h;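 also: 0% = DMSO wells and -100% = cell-free medium wells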
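After a 2 h attachment period, IDH1KD HT-1080 cells took pin-transferred compound for 48 h at 37 °C; ATP-based luminescence after 10 min room-temperature reagent incubation reported viability.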
KB-V1 MDR tox – qHTS assay for MDR1-selective chemotherapeutics: Primary screen using the drug-selected MDR subline cells KB-V1 | KB-V1 MDR cells viability, CellTiter-Glo, 72 h | hit rate 3.4% among 400,000 | Potency, µM (series often up to 46.1 µM), actives largely listed as cytotoxic; also: % is scaled to controls: 0 for no effect and ±100 for the full control effect; nearly all actives have a fitted effect of over 60% in size
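qHTS viability screen in drug-selected KB-V1 MDR cells: 72 h compound treatment at 37 degrees C, ATP luminescence end point.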
HT1080NT lethal – qHTS for induction of synthetic lethality in tumor cells producing 2HG: qHTS for the HT-1080-NT fibrosarcoma cell line; HT-1080-NT fibrosarcoma viability, CellTiter-Glo ATP luminescence, 48 h; Potency, µM (doses to about 46.1 µM), inactives show at the highest dose activity, negative = less viability, most hits filed as cytotoxic; hit rate 1.6% among 360,000;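 also: NT is the 2HG producing partner of a matched IDH1 knockdown line; 0% = DMSO-treated cells and -100% = media-only wells without cells; nearly all actives have a fitted effect of over 55% in size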
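Toxicity toward the 2HG-producing NT line was scored as %Activity, normalised to DMSO and no-cell wells, from CellTiter-Glo luminescence after 48 hours' treatment.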
KB-3-1 cytotox – qHTS assay for MDR1-selective chemotherapeutics: Primary screen using the parental adenocarcinoma cell KB-3-1; KB-3-1 viability, CellTiter-Glo ATP luminescence, 72 h; Potency, µM (highest dose often 46.1 µM), most hits filed as cytotoxic; hit rate 1.4% among 400,000; also: % is scaled to controls: 0 for no effect and ±100 for the full control effect; nearly all actives have a fitted effect of over 60% in size
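Parental KB-3-1 viability, qHTS format: 72 h compound exposure, 37 °C; CellTiter-Glo; media-only wells and DMSO plates as controls; concentration-effect fits on corrected data.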
SW480 rerep – A quantitative high throughput screen for small molecules that induce DNA re-replication in SW480 colon adenocarcinoma cells. SW480 DNA re-replication, Hoechst DNA content imaging, 48 h. Potency, µM (series often up to 46.1 µM), without a hit: at the highest dose re-replication activation, actives largely listed as activators. AID 624297, 2012. hit rate 1.8% among 340,000; also: % of control where 0% means no effect; nearly all actives have a fitted effect of over 55% in size
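Image-based read-out: total Hoechst fluorescence of nuclei (405 nm excitation, 500-530 nm emission), with hits raising the fraction of high-intensity nuclei. SW480 colon cells incubated 48 hr with compounds at 37 C.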
MCF10A rereplic – A quantitative high throughput screen for small molecules that induce DNA re-replication in MCF 10a normal breast cells; MCF 10A DNA re-replication, Hoechst nuclear intensity, 48 h; Potency, µM (series often up to 46.1 µM), without a hit: at the top dose activity, positive = re-replication, most hits filed as activators; hit rate 2.9% among 350,000; AID 624296, 2012; also: % of control where 0% means no effect; nearly all actives have a fitted effect of over 50% in size
Active calls of the source: *; i = inactive; ? = inconclusive; nt = no result given; ! = not active in a repeat; [ ] = dose if it differs, or a comment. Compounds with a hit are over-represented: about 7.9% of the library has one in this group of screens. Calls follow the shape of the dose curve; as a rule, active = well fitted curve in the direction sought with a large enough effect; inconclusive = small, poorly fitted or top-dose-only effect, or another doubt; inactive = no such curve, though single readings can be large; an effect the other way counts as inactive or inconclusive. Potency is read from the fitted curve at half-maximal effect.

SMILES	HT1080 IDH1KD tx	KB-V1 MDR tox	HT1080NT lethal	KB-3-1 cytotox	SW480 rerep	MCF10A rereplic
CCCn1c(=O)c(C(=O)NNC(=O)c2ccc(Cl)cc2Cl)c(O)c2ccccc21	0.0%	i	-6.4%	i	-1.5%	-0.4%
COc1ccccc1-c1cc(C(=O)NC(C)C)no1	-4.9%	i	-18.4%	i	-9.4%	-7.7%
CCOc1ccccc1C(=O)N/N=C/c1coc2ccc(C)cc2c1=O	?	i	?	i	?	?
O=[N+]([O-])c1ccc(N2CCN(C(=S)NCc3ccc(Cl)cc3)CC2)cc1	?	i	?	i	?	-3.7%
O=S(=O)(c1ccc(F)c(F)c1)N1CCN(c2ncccn2)CC1	11.9%	i	5.0%	i	-2.6%	-15.3%
COc1ccc(-c2csc3ncnc(NCCN4CCOCC4)c23)cc1	20.6µM*	?	23.1µM*	?	?	?
C/C=C/C(=O)OCC(=O)Nc1nc2ccc(C)cc2s1	1.4%	i	-3.4%	i	5.4%	4.4%
CN(C)/C=C/C(=O)c1ccccc1OCc1cnc(Cl)s1	8.0%	i	-3.4%	i	?	18.4µM*
COc1ccc(-c2coc3c(C(=O)NCc4ccc(F)c(F)c4)cccc23)c(C)c1	13µM*	?	13µM*	i	nt	nt
C/C=C(/C)C(=O)O[C@@H]1c2cc3c(c(OC)c2-c2c(cc(OC)c(OC)c2OC)[C@@H](OC(C)=O)[C@@H](C)[C@H]1C)OCO3	10.7%	i	1.8%	i	2.9%[9.22 µM]	24.0%
N=c1c(C(=O)NC2CCCC2)cc2c(=O)n3ccccc3nc2n1CC1CCCO1 (stereo not given)	2.2%	i	-2.7%	?	?	?
Cc1ccc(S(=O)(=O)N2CCCCC2)cc1NC(=O)CSc1nnnn1C	-0.7%	i	0.0%	i	0.7%	-2.5%
O=c1c2ccccc2c(C=Nc2cccc(O)c2)c(O)n1-c1ccc2c(c1)OCO2	0.7%	i	-5.9%	?	?	14.6µM*
CCn1c2ccccc2c2cc(/C=N/n3cnnc3)ccc21	-18.2%	i	?	i	-16.2%	-3.2%
C/C(=N\NC(=O)CO/N=C(\C)c1cccs1)c1ccc(N)cc1	-0.1%	i	1.2%	i	-1.6%	3.9%
Cc1cc(C=O)c(C)c2c1[nH]c1ccccc12	-18.4%	?	-1.8%	i	-0.4%	14.0%
CNC(=S)N/N=C/c1cc(Br)cc(Br)c1O	23.1µM*	i	?	i	nt	7.31µM*
O=C(/C=C/c1cccc(F)c1)N1CCN(c2ccccn2)CC1	-8.1%	i	2.0%	i	12.0%	-11.5%
CCn1c(Cc2ccccc2)nnc1SCC(=O)Nc1nc(C)cs1	1.8%	?	7.9%	i	-3.7%	-2.2%
Cc1ccc(NC(=O)N2N=C(c3ccc(F)cc3)CC2c2ccc(F)cc2)cc1 (stereo not given)	-22.4%	23.1µM*	-6.1%	i	5.17µM*	5.6%
CCc1ccc(/C=N/NC(=O)c2cc(-c3ccncc3)nc3ccccc23)s1	?	i	?	4.61µM*	3.66µM*	1.03µM*
O=C(CCCN1C(=O)/C(=C/c2ccccc2Cl)SC1=S)NNC(=O)c1ccncc1	-9.5%	i	-5.9%	?	-30.9%	13µM*
Cc1nc2ccc(NC(=O)c3nn(C(C)C)c(=O)c4ccccc34)cc2s1	-7.9%	i	12.4%	i	-7.6%	5.2%
COC(=O)c1ccc(N2C(c3cc(OC)cc(OC)c3)=Cc3ccc(-c4ccc(C(N)=O)cc4)cc3C2CC(=O)C2CC2)cc1 (stereo not given)	-24.7%	i	-15.3%	?	nt	nt
O=C(NNC1=C(C(=O)C(F)(F)F)CCC1)c1ccc(Cl)cc1	7.94µM*	i	?	i	1.9%	-3.8%
SMILES	HT1080 IDH1KD tx	KB-V1 MDR tox	HT1080NT lethal	KB-3-1 cytotox	SW480 rerep	MCF10A rereplic
O=C(Cn1cc(/C=C\[N+](=O)[O-])c2ccccc21)Nc1ccccc1	3.66µM*	?	?	?	?	8.2µM*
N#Cc1c(N)n(-c2ccccc2N)c2nc3ccccc3nc12	-8.5%	i	-20.6%	i	?	3.6%
Cc1nnc2sc(-c3csc4c3CCCC4)nn12	-3.0%	7.31µM*	2.7%	8.2µM*	-2.8%	?
CC(N)c1csc(NC(=O)Nc2cccc(C(F)(F)F)c2)n1 (stereo not given)	23.1µM*	i	18.4µM*	i	nt	nt
C/C(CC1CC2=C(CC1(C)C)C(C)(C)CCC2)=N\NC(N)=S (stereo not given)	5.62µM*	?	?	i	?	-2.6%
Cc1cccc(N2CCN(Cc3cn(C)nc3-c3ccccc3F)CC2)n1	1.84µM*	?	?	5.8µM*	3.26µM*	7.31µM*
CN(N=Cc1ccc([N+](=O)[O-])cc1)c1ccccn1	12.1%	i	13.9%	i	nt	nt
Cn1c(=O)c(C(=O)NNC(=O)c2cccc(Cl)c2)c(O)c2ccccc21	9.2µM*	?	6.51µM*	i	9.2µM*	7.31µM*
CCOC(=O)c1c(N)n(-c2ccc(C)c(C)c2)c2nc3ccccc3nc12	nt	i	nt	i	nt	nt
O=C1c2ccccc2C(=O)C1c1ccc2ccccc2n1	?	2.59µM*!	?	i	0.1%	?
O=C(Cn1ccc2ccccc2c1=O)NCC1COc2ccccc2O1 (stereo not given)	6.1%	i	4.5%	i	0.5%	15.8%
COc1ccc(NS(=O)(=O)c2ccc(N3CCOCC3)c(NC(=O)c3ccc(F)cc3)c2)cc1	?	?	?	?	?	-1.5%

Source: PubChem (National Center for Advancing Translational Sciences (NCATS))
